This is a sample that favours compounds with a hit; in the whole collection about 3.5% have one here.
TEAD-YAP inh – TEAD-YAP interaction inhibition, primary screen, TEAD-YAP interaction inhibitor project, luminescence, HEK-TIYL cells | TEAD-Gal4/YAP UAS-luciferase luminescence | inhibition, % at 9.12 µM | 640,000 compounds, 1.4% hits; in the data active = inhibition above about 32%;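 also: 0% = median of test compound wells and 100% = reference inhibitor wells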
MITF primary – MITF inhibitors, primary screen, biochemical, AlphaScreen, human; 650,000 compounds, 0.91% hits; AlphaScreen MITF homodimerization, bead proximity signal; inhibition, % at 2.6 µM; Microphthalmia-associated transcription factor (Homo sapiens), O75030; in the data active = inhibition above about 50%;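 also: 0% = vehicle wells with protein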
Target sequence (O75030 whole entry, looked up): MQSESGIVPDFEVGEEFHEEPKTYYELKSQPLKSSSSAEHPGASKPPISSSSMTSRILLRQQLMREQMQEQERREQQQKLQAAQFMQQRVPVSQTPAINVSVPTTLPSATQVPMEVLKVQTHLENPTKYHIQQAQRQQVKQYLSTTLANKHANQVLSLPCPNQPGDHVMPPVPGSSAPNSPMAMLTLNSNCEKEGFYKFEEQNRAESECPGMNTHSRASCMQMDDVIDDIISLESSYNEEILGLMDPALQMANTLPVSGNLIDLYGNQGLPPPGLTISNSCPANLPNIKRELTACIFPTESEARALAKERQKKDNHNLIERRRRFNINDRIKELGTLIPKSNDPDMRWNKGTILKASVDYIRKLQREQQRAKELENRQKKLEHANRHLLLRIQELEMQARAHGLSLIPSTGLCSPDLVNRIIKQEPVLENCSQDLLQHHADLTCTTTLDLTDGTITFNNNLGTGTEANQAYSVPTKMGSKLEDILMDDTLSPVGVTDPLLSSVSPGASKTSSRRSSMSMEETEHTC
FBW7 activator – FBW7 E3 ligase activators, primary screen, biochemical, AlphaScreen, human. F-box/WD repeat-containing protein 7 (Homo sapiens), Q969H0. AlphaScreen FBW7–phospho-cyclin E peptide binding, activator screen. normalized activity (activation), % at 26.1 µM. 650,000 compounds, 0.13% hits; in the data active = normalized activity above about 1.9%;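 also: purified mutant Fbw7 with reduced substrate affinity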
GPR151 ag – activators of human GPR151, primary screen, cell-based, PathHunter beta-arrestin, luminescence; G-protein coupled receptor 151 (Homo sapiens), Q8TDV0; PathHunter beta-arrestin GPR151 cells; activation, % at 11.2 µM; 650,000 compounds, 1% hits; AID 1508602, 2020; in the data active = activation above about 4.9%;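 also: 0% = median of compound wells and 100% = cells with positive control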
An asterisk follows results filed as active.

Oc1ccc(CNc2cccc(Br)c2)c2cccnc12 was read as TEAD-YAP inh 1, MITF primary 27, FBW7 activator -1 and GPR151 ag -1.
`CS(=O)(=O)Nc1cccc(-c2ccnc(Nc3ccc(-c4ncn[nH]4)cc3)n2)c1` gave TEAD-YAP inh 72*, MITF primary 9, FBW7 activator 0 and GPR151 ag -1.
Screening O=C(N/N=C/c1sc(=O)[nH]c1-[n+]1ccc(-c2ccncc2)cc1)c1cccnc1 returned TEAD-YAP inh 9, MITF primary 5, FBW7 activator 0 and GPR151 ag -1.
Screening CCOc1ccc(C(=O)OCC(=O)Nc2ccc(C(N)=O)cc2)cc1 returned TEAD-YAP inh -1, MITF primary 16, FBW7 activator 0 and GPR151 ag 2.
For c1cncc(-c2nc3c4ccccc4nc(N4CCC(N5CCCCC5)CC4)n3n2)c1 the results were TEAD-YAP inh 46*, MITF primary 1, FBW7 activator 0 and GPR151 ag 0.
For CCCCN1C(=O)S/C(=C/c2ccccc2)C1=O the results were TEAD-YAP inh -7, MITF primary -1, FBW7 activator 0 and GPR151 ag 0.
`CCOC(=O)c1c(NC(N)=S)sc2c1CCCC2` gave TEAD-YAP inh 6, MITF primary 20, FBW7 activator 0 and GPR151 ag -1.
COc1ccc2cc(CN(CCCO)C(=S)NCC3CCCO3)c(=O)[nH]c2c1 (configuration not stated) was read as TEAD-YAP inh 8, MITF primary -9, FBW7 activator 0 and GPR151 ag 0.
`CCOc1cc(C(=O)N2N=C(C)CC2(O)C(F)(F)F)cc(OCC)c1OCC` (configuration not stated) gave TEAD-YAP inh 61*, MITF primary -2, FBW7 activator 0 and GPR151 ag 1.
CCOC(=O)CSC1=C(C#N)C(c2ccc(Cl)cc2)[C@H](C(=O)OC)C(=O)N1 (some centres not stated) was read as TEAD-YAP inh 6, MITF primary -2, FBW7 activator 0 and GPR151 ag 1.
O=C(Cc1ccc2c(c1)OCCO2)Nc1ccc2ccccc2c1 was read as TEAD-YAP inh 42*, MITF primary 0, FBW7 activator 0 and GPR151 ag 0.
For COCCCNC(=O)c1cnc(N2CCN(c3ccccc3OC)CC2)c2ccccc12 the results were TEAD-YAP inh 38*, MITF primary 13, FBW7 activator 0 and GPR151 ag -1.
Screening O=C(CN1C(=O)C2C3C=CC(C4CC34)C2C1=O)N1CCC(c2ccncc2)CC1 (configuration not stated) returned TEAD-YAP inh 50*, MITF primary 10, FBW7 activator 1 and GPR151 ag 2.
Screening COc1cccc(C(=O)N(CC(=O)Nc2sc(C)c(C)c2C(N)=O)C2CCCC2)c1 returned TEAD-YAP inh 41*, MITF primary -1, FBW7 activator 0 and GPR151 ag 0.
For CCOC(=O)c1cnc2c(OC)cccc2c1NC1CCCCC1 the results were TEAD-YAP inh 55*, MITF primary 5, FBW7 activator 0 and GPR151 ag 4.
For CCn1c(C(O)c2cc(OC)c(OC)c(OC)c2)nc2ccccc21 (configuration not stated) the results were TEAD-YAP inh 9, MITF primary 16, FBW7 activator 2.3* and GPR151 ag 0.
Cc1[nH]n(-c2ccccc2)c(=O)c1/C=N/N/C(=N/c1ccccn1)c1ccccn1 was read as TEAD-YAP inh 12, MITF primary 52*, FBW7 activator -1 and GPR151 ag 2.
`COc1ccccc1OCc1nnc(SCC(=O)Nc2cc(C)on2)n1C` gave TEAD-YAP inh 3, MITF primary 16, FBW7 activator 0 and GPR151 ag -1.
For O=C(CCC1(Cc2ccco2)CCC(=O)N1)NCc1cnn(-c2ccccc2)n1 (configuration not stated) the results were TEAD-YAP inh 1, MITF primary -2, FBW7 activator 0 and GPR151 ag 0.
CCNC(=O)c1ccc2[nH]c(C)c(C)c2c1 was read as TEAD-YAP inh -32, MITF primary 6, FBW7 activator 0 and GPR151 ag 0.
Screening O=C(NCCc1ccco1)C(=O)NCC1CCCN1S(=O)(=O)c1ccccc1 (configuration not stated) returned TEAD-YAP inh 32*, MITF primary 14, FBW7 activator 0 and GPR151 ag 1.
`O=S(=O)(N/N=C1/CCSc2ccccc21)c1ccc(Br)cc1` gave TEAD-YAP inh 8, MITF primary 13, FBW7 activator 0 and GPR151 ag 0.
Screening O=C(CSc1nc2c(cnn2-c2ccccc2)c(=O)[nH]1)Nc1ccccc1 returned TEAD-YAP inh -3, MITF primary -10, FBW7 activator 0 and GPR151 ag 0.
Screening CN(c1ccccc1)S(=O)(=O)c1ccc(C(=O)Nc2ccc(-c3nc4ccccc4[nH]3)cc2)cc1 returned TEAD-YAP inh -6, MITF primary 7, FBW7 activator 1 and GPR151 ag 1.
`COc1cc(CN2CCCC2)c([N+](=O)[O-])cc1OC` gave TEAD-YAP inh -6, MITF primary -4, FBW7 activator 0 and GPR151 ag 0.
For Cc1nc(NC(=O)c2cc3ccccc3o2)ccc1I the results were TEAD-YAP inh -14, MITF primary 19, FBW7 activator 0 and GPR151 ag -2.
Screening O=C(N/N=C/c1ccc(O)c(O)c1O)c1ccccn1 returned TEAD-YAP inh -42, MITF primary 108*, FBW7 activator -1 and GPR151 ag -3.
O/N=C1\CCCCc2c1[nH]c1ccc(C3CCCCC3)cc21 was read as TEAD-YAP inh -12, MITF primary -10, FBW7 activator 0 and GPR151 ag 0.
For Nn1c(SCC(=O)c2ccc(O)cc2O)nnc1-c1cc(Cl)ccc1Cl the results were TEAD-YAP inh 42*, MITF primary -5, FBW7 activator 0 and GPR151 ag 2.
`CCN(CC)S(=O)(=O)c1ccc(N/N=C/c2ccccc2[N+](=O)[O-])nc1` gave TEAD-YAP inh -2, MITF primary 1, FBW7 activator 0 and GPR151 ag 1.
COCCCN1C(=O)c2[nH]nc(-c3ccccc3O)c2C1c1cccc(Br)c1 (configuration not stated) was read as TEAD-YAP inh 35*, MITF primary 10, FBW7 activator 0 and GPR151 ag 0.
CC(C)n1cnc2c(NCc3nc4ccccc4[nH]3)nc(Nc3cccnc3)nc21 was read as TEAD-YAP inh 86*, MITF primary 9, FBW7 activator 0 and GPR151 ag -2.
Screening Cc1nc(CC(=O)c2ccc(O)c(O)c2O)cs1 returned TEAD-YAP inh -15, MITF primary 79*, FBW7 activator 0 and GPR151 ag -1.
`COc1cc(/C=C(/C#N)C(=O)Nc2ccc(O)cc2)cc(Br)c1O` gave TEAD-YAP inh 43*, MITF primary 0, FBW7 activator 0 and GPR151 ag 2.
For CC(NC(=O)CCl)c1ccc2c(c1)CCCC2 (configuration not stated) the results were TEAD-YAP inh 18, MITF primary -5, FBW7 activator 0 and GPR151 ag 2.
For CN(Cc1ccccc1)c1ccnc2c(-c3cccnc3)cnn12 the results were TEAD-YAP inh -46, MITF primary -29, FBW7 activator 0 and GPR151 ag 1.

Assay outcomes: PubChem BioAssay, The Scripps Research Institute Molecular Screening Center
